# Test results from paper PMC11006913.
# Changes are numbered by the printed parent chain.
# Columns and labels:
# Experiment in all cases: PBM; 200 nM protein, PBS
# Details in all cases: dsDNA, one strand shown
# NKX2-4 [1] = target: T1, NKX2-4 (Homo sapiens, UniProt Q9H2Z4 175-261, P217L)
# T1 sequence: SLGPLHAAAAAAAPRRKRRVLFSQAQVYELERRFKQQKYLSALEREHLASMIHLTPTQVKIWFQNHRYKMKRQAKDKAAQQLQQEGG
# NKX2-4 [2] = target: T2, NKX2-4 (Homo sapiens, UniProt Q9H2Z4 175-261, T231S)
# T2 sequence: T1 sequence with L43P, T57S
# NKX2-4 [3] = target: T3, NKX2-4 (Homo sapiens, UniProt Q9H2Z4 175-261)
# T3 sequence: T1 sequence with L43P
# NKX2-4 [4] = target: T4, NKX2-4 (Homo sapiens, UniProt Q9H2Z4 175-261, R246Q)
# T4 sequence: T1 sequence with L43P, R72Q
# VENTX [5] = target: T5, VENTX (Homo sapiens, UniProt O95231 78-163, R121Q)
# T5 sequence: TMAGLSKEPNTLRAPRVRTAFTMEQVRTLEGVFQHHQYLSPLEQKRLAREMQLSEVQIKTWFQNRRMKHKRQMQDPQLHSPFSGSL
# HOXC9 [6] = target: HOXC9 (Homo sapiens, UniProt P31274 178-260, K195R)
# Sequence of HOXC9 (Homo sapiens, UniProt P31274 178-260, K195R) (P31274 178-260 K195R): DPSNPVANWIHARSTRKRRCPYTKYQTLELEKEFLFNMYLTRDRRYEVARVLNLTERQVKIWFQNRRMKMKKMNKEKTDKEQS
# VENTX [7] = target: T6, VENTX (Homo sapiens, UniProt O95231 78-163)
# T6 sequence: T5 sequence with Q44R
# VENTX [8] = target: T7, VENTX (Homo sapiens, UniProt O95231 78-163, Y115F)
# T7 sequence: T5 sequence with Y38F, Q44R
# HOXC9 [9] = target: HOXC9 (Homo sapiens, UniProt P31274 178-260)
# Sequence of HOXC9 (Homo sapiens, UniProt P31274 178-260) (P31274 178-260): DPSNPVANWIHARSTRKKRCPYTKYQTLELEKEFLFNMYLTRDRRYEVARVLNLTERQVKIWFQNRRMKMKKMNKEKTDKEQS
# HOXC9 [10] = target: HOXC9 (Homo sapiens, UniProt P31274 178-260, R193K)
# Sequence of HOXC9 (Homo sapiens, UniProt P31274 178-260, R193K) (P31274 178-260 R193K): as the sequence (P31274 178-260) above, with R16K counted along it
# HOXC9 [11] = target: HOXC9 (Homo sapiens, UniProt P31274 178-260, R222W)
# Sequence of HOXC9 (Homo sapiens, UniProt P31274 178-260, R222W) (P31274 178-260 R222W): as the sequence (P31274 178-260) above, with R45W counted along it
# HOXB9 [12] = target: HOXB9 (Homo sapiens, UniProt P17482 171-250, T197M)
# Sequence of HOXB9 (Homo sapiens, UniProt P17482 171-250, T197M) (P17482 171-250 T197M): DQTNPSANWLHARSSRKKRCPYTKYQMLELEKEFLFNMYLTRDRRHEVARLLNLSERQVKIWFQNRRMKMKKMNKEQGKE
# HOXA7 [13] = target: HOXA7 (Homo sapiens, UniProt P31268 116-202)
# Sequence of HOXA7 (Homo sapiens, UniProt P31268 116-202) (P31268 116-202): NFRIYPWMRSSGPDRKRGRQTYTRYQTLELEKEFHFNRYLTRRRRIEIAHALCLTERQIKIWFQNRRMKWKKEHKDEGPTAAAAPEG
# HOXB9 [14] = target: HOXB9 (Homo sapiens, UniProt P17482 171-250)
# Sequence of HOXB9 (Homo sapiens, UniProt P17482 171-250) (P17482 171-250): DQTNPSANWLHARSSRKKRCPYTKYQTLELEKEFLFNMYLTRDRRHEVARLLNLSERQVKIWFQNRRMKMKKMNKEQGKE
# MSX2 [15] = target: MSX2 (Homo sapiens, UniProt P35548 130-214, R199I)
# Sequence of MSX2 (Homo sapiens, UniProt P35548 130-214, R199I) (P35548 130-214 R199I): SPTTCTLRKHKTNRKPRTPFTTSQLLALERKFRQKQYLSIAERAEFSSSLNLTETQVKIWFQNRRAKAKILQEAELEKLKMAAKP
# MSX2 [16] = target: MSX2 (Homo sapiens, UniProt P35548 130-214)
# Sequence of MSX2 (Homo sapiens, UniProt P35548 130-214) (P35548 130-214): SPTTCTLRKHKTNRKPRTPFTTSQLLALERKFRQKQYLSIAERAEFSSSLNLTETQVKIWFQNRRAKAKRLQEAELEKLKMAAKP
# PROP1 [17] = target: PROP1 (Homo sapiens, UniProt O75360 56-141)
# Sequence of PROP1 (Homo sapiens, UniProt O75360 56-141) (O75360 56-141): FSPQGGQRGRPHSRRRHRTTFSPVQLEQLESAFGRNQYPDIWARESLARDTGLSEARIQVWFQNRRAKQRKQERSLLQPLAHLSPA
# PROP1 [18] = target: PROP1 (Homo sapiens, UniProt O75360 56-141, R99H)
# Sequence of PROP1 (Homo sapiens, UniProt O75360 56-141, R99H) (O75360 56-141 R99H): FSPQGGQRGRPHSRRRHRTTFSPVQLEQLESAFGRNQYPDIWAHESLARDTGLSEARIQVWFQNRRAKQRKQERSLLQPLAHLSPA
# HOXB9 [19] = target: HOXB9 (Homo sapiens, UniProt P17482 171-250, R186Q)
# Sequence of HOXB9 (Homo sapiens, UniProt P17482 171-250, R186Q) (P17482 171-250 R186Q): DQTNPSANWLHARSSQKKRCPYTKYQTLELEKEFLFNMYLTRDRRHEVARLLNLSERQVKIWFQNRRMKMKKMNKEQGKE
# PROP1 [20] = target: PROP1 (Homo sapiens, UniProt O75360 56-141, F88S)
# Sequence of PROP1 (Homo sapiens, UniProt O75360 56-141, F88S) (O75360 56-141 F88S): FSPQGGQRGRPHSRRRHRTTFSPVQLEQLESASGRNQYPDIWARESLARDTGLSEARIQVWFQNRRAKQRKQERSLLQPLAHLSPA
# MSX2 [21] = target: MSX2 (Homo sapiens, UniProt P35548 130-214, F161Y)
# Sequence of MSX2 (Homo sapiens, UniProt P35548 130-214, F161Y) (P35548 130-214 F161Y): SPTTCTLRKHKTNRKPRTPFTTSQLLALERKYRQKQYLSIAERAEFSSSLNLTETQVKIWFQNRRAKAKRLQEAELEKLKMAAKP
# HOXA7 [22] = target: HOXA7 (Homo sapiens, UniProt P31268 116-202, W177C)
# Sequence of HOXA7 (Homo sapiens, UniProt P31268 116-202, W177C) (P31268 116-202 W177C): as the sequence (P31268 116-202) above, with W62C counted along it
# SIX6 [23] = target: T8, SIX6 (Homo sapiens, UniProt O95475 114-200, L167I)
# T8 sequence: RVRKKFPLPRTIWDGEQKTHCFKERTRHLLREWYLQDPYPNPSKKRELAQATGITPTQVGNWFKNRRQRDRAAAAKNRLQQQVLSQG
# SIX6 [24] = target: T9, SIX6 (Homo sapiens, UniProt O95475 114-200, L143V)
# T9 sequence: T8 sequence with L30V, I54L
# SIX6 [25] = target: T10, SIX6 (Homo sapiens, UniProt O95475 114-200, H141N)
# T10 sequence: T8 sequence with H28N, I54L
# SIX6 [26] = target: T11, SIX6 (Homo sapiens, UniProt O95475 114-200, T165P)
# T11 sequence: T8 sequence with T52P, I54L
# SIX6 [27] = target: T12, SIX6 (Homo sapiens, UniProt O95475 114-200, L167M)
# T12 sequence: T8 sequence with I54M
# SIX6 [28] = target: T13, SIX6 (Homo sapiens, UniProt O95475 114-200, L143M)
# T13 sequence: T8 sequence with L30M, I54L
# SIX6 [29] = target: T14, SIX6 (Homo sapiens, UniProt O95475 114-200, L143I)
# T14 sequence: T8 sequence with L30I, I54L
# SIX6 [30] = target: T15, SIX6 (Homo sapiens, UniProt O95475 114-200, T165G)
# T15 sequence: T8 sequence with T52G, I54L
# SIX6 [31] = target: T16, SIX6 (Homo sapiens, UniProt O95475 114-200, T139Q)
# T16 sequence: T8 sequence with T26Q, I54L
# SIX6 [32] = target: T17, SIX6 (Homo sapiens, UniProt O95475 114-200, T165A)
# T17 sequence: T8 sequence with T52A, I54L
# SIX6 [33] = target: T18, SIX6 (Homo sapiens, UniProt O95475 114-200, L167V)
# T18 sequence: T8 sequence with I54V
# SIX6 [34] = target: T19, SIX6 (Homo sapiens, UniProt O95475 114-200)
# T19 sequence: T8 sequence with I54L
# SIX6 [35] = target: T20, SIX6 (Homo sapiens, UniProt O95475 114-200, T165I)
# T20 sequence: T8 sequence with T52I, I54L
sequence,measurement,setting,value
AGGCGGGC,binding signal,NKX2-4 [1],"9.12 upbm affinity estimate (log intensity, higher = more binding, comparable within an allelic series)"
same,binding signal,NKX2-4 [2],"8.97 upbm affinity estimate (log intensity, higher = more binding, comparable within an allelic series)"
same,binding signal,NKX2-4 [3],"9.16 upbm affinity estimate (log intensity, higher = more binding, comparable within an allelic series)"
same,binding signal,NKX2-4 [4],"9.08 upbm affinity estimate (log intensity, higher = more binding, comparable within an allelic series)"
CGCACGCG,binding signal,NKX2-4 [1],"9.51 upbm affinity estimate (log intensity, higher = more binding, comparable within an allelic series)"
same,binding signal,NKX2-4 [2],"9.45 upbm affinity estimate (log intensity, higher = more binding, comparable within an allelic series)"
same,binding signal,NKX2-4 [3],"9.53 upbm affinity estimate (log intensity, higher = more binding, comparable within an allelic series)"
same,binding signal,NKX2-4 [4],"9.45 upbm affinity estimate (log intensity, higher = more binding, comparable within an allelic series)"
ATGTCCGG,binding signal,NKX2-4 [1],"9.39 upbm affinity estimate (log intensity, higher = more binding, comparable within an allelic series)"
same,binding signal,NKX2-4 [2],"9.43 upbm affinity estimate (log intensity, higher = more binding, comparable within an allelic series)"
same,binding signal,NKX2-4 [3],"9.4 upbm affinity estimate (log intensity, higher = more binding, comparable within an allelic series)"
same,binding signal,NKX2-4 [4],"9.49 upbm affinity estimate (log intensity, higher = more binding, comparable within an allelic series)"
ACGAGTAT,binding signal,NKX2-4 [1],"11.5 upbm affinity estimate (log intensity, higher = more binding, comparable within an allelic series)"
same,binding signal,NKX2-4 [2],"11.7 upbm affinity estimate (log intensity, higher = more binding, comparable within an allelic series)"
same,binding signal,NKX2-4 [3],"11.4 upbm affinity estimate (log intensity, higher = more binding, comparable within an allelic series)"
same,binding signal,NKX2-4 [4],"11.6 upbm affinity estimate (log intensity, higher = more binding, comparable within an allelic series)"
CTGGGACC,binding signal,VENTX [5],"8.08 upbm affinity estimate (log intensity, higher = more binding, comparable within an allelic series)"
same,binding signal,HOXC9 [6],"9.45 upbm affinity estimate (log intensity, higher = more binding, comparable within an allelic series)"
same,binding signal,VENTX [7],"8.05 upbm affinity estimate (log intensity, higher = more binding, comparable within an allelic series)"
same,binding signal,VENTX [8],"8.06 upbm affinity estimate (log intensity, higher = more binding, comparable within an allelic series)"
same,binding signal,HOXC9 [9],"9.59 upbm affinity estimate (log intensity, higher = more binding, comparable within an allelic series)"
same,binding signal,HOXC9 [10],"9.43 upbm affinity estimate (log intensity, higher = more binding, comparable within an allelic series)"
same,binding signal,HOXC9 [11],"9.65 upbm affinity estimate (log intensity, higher = more binding, comparable within an allelic series)"
CCCGGACG,binding signal,VENTX [5],"7.96 upbm affinity estimate (log intensity, higher = more binding, comparable within an allelic series)"
same,binding signal,HOXB9 [12],"8.39 upbm affinity estimate (log intensity, higher = more binding, comparable within an allelic series)"
same,binding signal,VENTX [7],"7.88 upbm affinity estimate (log intensity, higher = more binding, comparable within an allelic series)"
same,binding signal,HOXA7 [13],"8.42 upbm affinity estimate (log intensity, higher = more binding, comparable within an allelic series)"
same,binding signal,VENTX [8],"8.04 upbm affinity estimate (log intensity, higher = more binding, comparable within an allelic series)"
same,binding signal,HOXB9 [14],"8.49 upbm affinity estimate (log intensity, higher = more binding, comparable within an allelic series)"
same,binding signal,MSX2 [15],"9.41 upbm affinity estimate (log intensity, higher = more binding, comparable within an allelic series)"
same,binding signal,MSX2 [16],"9.27 upbm affinity estimate (log intensity, higher = more binding, comparable within an allelic series)"
same,binding signal,PROP1 [17],"6.37 upbm affinity estimate (log intensity, higher = more binding, comparable within an allelic series)"
same,binding signal,PROP1 [18],"6.67 upbm affinity estimate (log intensity, higher = more binding, comparable within an allelic series)"
same,binding signal,HOXB9 [19],"8.54 upbm affinity estimate (log intensity, higher = more binding, comparable within an allelic series)"
same,binding signal,PROP1 [20],"6.37 upbm affinity estimate (log intensity, higher = more binding, comparable within an allelic series)"
same,binding signal,MSX2 [21],"9.4 upbm affinity estimate (log intensity, higher = more binding, comparable within an allelic series)"
same,binding signal,HOXA7 [22],"8.37 upbm affinity estimate (log intensity, higher = more binding, comparable within an allelic series)"
GGCGGAAC,binding signal,VENTX [5],"8.14 upbm affinity estimate (log intensity, higher = more binding, comparable within an allelic series)"
same,binding signal,SIX6 [23],"8.85 upbm affinity estimate (log intensity, higher = more binding, comparable within an allelic series)"
same,binding signal,VENTX [7],"8.22 upbm affinity estimate (log intensity, higher = more binding, comparable within an allelic series)"
same,binding signal,SIX6 [24],"8.81 upbm affinity estimate (log intensity, higher = more binding, comparable within an allelic series)"
same,binding signal,SIX6 [25],"8.78 upbm affinity estimate (log intensity, higher = more binding, comparable within an allelic series)"
same,binding signal,SIX6 [26],"8.99 upbm affinity estimate (log intensity, higher = more binding, comparable within an allelic series)"
same,binding signal,VENTX [8],"8.15 upbm affinity estimate (log intensity, higher = more binding, comparable within an allelic series)"
same,binding signal,SIX6 [27],"8.81 upbm affinity estimate (log intensity, higher = more binding, comparable within an allelic series)"
same,binding signal,SIX6 [28],"8.85 upbm affinity estimate (log intensity, higher = more binding, comparable within an allelic series)"
same,binding signal,SIX6 [29],"8.84 upbm affinity estimate (log intensity, higher = more binding, comparable within an allelic series)"
same,binding signal,SIX6 [30],"8.85 upbm affinity estimate (log intensity, higher = more binding, comparable within an allelic series)"
same,binding signal,SIX6 [31],"8.82 upbm affinity estimate (log intensity, higher = more binding, comparable within an allelic series)"
same,binding signal,SIX6 [32],"8.85 upbm affinity estimate (log intensity, higher = more binding, comparable within an allelic series)"
same,binding signal,SIX6 [33],"8.86 upbm affinity estimate (log intensity, higher = more binding, comparable within an allelic series)"
same,binding signal,SIX6 [34],"8.77 upbm affinity estimate (log intensity, higher = more binding, comparable within an allelic series)"
same,binding signal,SIX6 [35],"8.82 upbm affinity estimate (log intensity, higher = more binding, comparable within an allelic series)"
